Rows were chosen to be rich in hits. Some 3.3% of all compounds tested hit in one or more screens of this group.
SARS PLP yeast = blocks SARS-CoV papain-like protease in a yeast assay | S. cerevisiae expressing SARS-CoV PLpro, growth rescue | Potency, µM (titrated, usually from 32.9 µM), for the others: at the highest dose activity, positive = growth rescue, hits mostly activators | 330,000 compounds, 0.19% hits; calls by dose curve; also: 0% is about no effect; nearly all actives have a fitted effect of over 55% in size
TbPYK inhibitor = inhibitors of Trypanosoma brucei pyruvate kinase | Q57TT1 | TbPYK enzyme, Kinase-Glo Plus ATP luminescence, 45 min | Potency, µM (top dose mostly 76.8 µM), without a hit: top-dose activity, negative = inhibition, actives largely listed as inhibitors | 410,000 compounds, 0.12% hits; also: % is scaled to controls: 0 for no effect and ±100 for the full control effect; nearly all actives have a fitted effect of over 50% in size
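In this concentration-response screen, enzyme-free wells defined baseline while DMSO plates tracked drift. Each reaction combined TbPYK, substrate, compound and 130 uM ADP for 45 min at room temperature. Kinase-Glo Plus luminescence gave the signal.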
RE007 growth inh = less growth of the S. pombe RE007 Vpr strain | S. pombe RE007 Vpr strain, BacTiter-Glo ATP luminescence, 24 h | AID 651644 | Potency, µM (series often up to 92.2 µM), inactives show at the highest dose activity change, negative = less growth, hits mostly inhibitors | 360,000 compounds, 0.21% hits; active = well fitted falling curve with a large enough effect; inconclusive = small, poorly fitted or top-dose-only effect; inactive = no such curve, though single readings can be large or run the other way; also: % is scaled to controls: 0 for no effect and ±100 for the full control effect; nearly all actives have a fitted effect of over 50% in size
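Fission yeast strain RE007, carrying one chromosomally integrated HIV-1 vpr copy, was seeded at OD 0.01 in PMG+AL medium with 23 nL pinned compound. After 24 h at 30 °C and 99% humidity, viability was read by BacTiter-Glo luminescence.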
AmpC no deterg = blocks E. coli AmpC beta-lactamase in detergent-free assay | P00811 | AmpC nitrocefin hydrolysis, absorbance 480 nm, 0.0001% Triton | Potency, µM (titrated, usually from 57.1 µM), inactives show at the top dose activity change, negative = inhibition, hits mostly inhibitors | 330,000 compounds, 0.52% hits | AID 485341;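 also: plate controls were no compound for no effect and no enzyme for full effect; nearly all actives have a fitted effect of over 20% in size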
Target sequence (P00811 whole entry, looked up): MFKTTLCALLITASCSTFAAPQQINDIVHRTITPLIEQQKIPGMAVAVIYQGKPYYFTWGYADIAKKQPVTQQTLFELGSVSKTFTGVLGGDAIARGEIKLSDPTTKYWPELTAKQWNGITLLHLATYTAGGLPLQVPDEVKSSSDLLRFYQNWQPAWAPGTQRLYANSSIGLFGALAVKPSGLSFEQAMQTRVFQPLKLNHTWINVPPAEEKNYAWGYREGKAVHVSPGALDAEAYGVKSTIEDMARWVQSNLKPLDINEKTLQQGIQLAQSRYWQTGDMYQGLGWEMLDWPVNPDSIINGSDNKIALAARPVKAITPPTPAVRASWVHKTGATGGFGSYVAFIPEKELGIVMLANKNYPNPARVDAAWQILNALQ
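AmpC (5.3 nM in the dispensed reagent) in 20 mM phosphate pH 7.0 with 0.01% (detergent screen) or 0.0001% Triton X-100 was preincubated with compounds for 15 min at room temperature. Nitrocefin was then added from an 800 uM solution, and hydrolysis was followed at 480 nm.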
Sm TGR inh = blocks Schistosoma mansoni thioredoxin glutathione reductase; AID 485364; purified TGR, DTNB reduction, TNB absorbance 405 nm; 360,000 compounds, 3% hits; Potency, µM (titrated, usually from 114 µM), without a hit: top-dose activity change, negative = inhibition, actives largely listed as inhibitors; Q962Y6; also: % is scaled to controls: 0 for no effect and ±100 for the full control effect; nearly all actives have a fitted effect of over 60% in size
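Kinetic colorimetric format: TGR-catalysed, NADPH-driven DTNB reduction monitored via TNB absorbance. Enzyme dispensed at 20 nM; compound exposure 15 min at room temperature before reaction start.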
AmpC detergent = AmpC beta-lactamase inhibition with detergent present | P00811 | AmpC hydrolysis of nitrocefin, absorbance 480 nm, 0.01% Triton | 370,000 compounds, 0.041% hits | Potency, µM (doses to about 114 µM), for the others: top-dose activity change, negative = inhibition, usual class: inhibitors | AID 485294;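 also: 0% = no-compound wells and -100% = no-enzyme wells; nearly all actives have a fitted effect of over 25% in size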
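20 mM phosphate pH 7.0 + 0.01% (detergent screen) or 0.0001% Triton X-100; 5.3 nM AmpC reagent; cpd preinc 15 min RT; nitrocefin (800 uM stock) to start; A480 q20 s × 4 min; Activity was normalised to no-enzyme and no-compound control wells.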
* = called active by the depositor; u = inconclusive; x = not tested or not shown; [ ] = dose if it differs, or a comment. Unless noted, calls follow the shape of the dose curve; as a rule, active = well fitted curve in the direction sought with a large enough effect; inconclusive = small, poorly fitted or top-dose-only effect, or another doubt; inactive = no such curve, though single readings can be large; an effect the other way counts as inactive or inconclusive. Potency is read from the fitted curve at half-maximal effect.

SMILES | SARS PLP yeast | TbPYK inhibitor | RE007 growth inh | AmpC no deterg | Sm TGR inh | AmpC detergent
CCc1ccc2oc(-c3cccc(N)c3)nc2c1 | -4% | -7% | 10µM* | -1% | -17% | -2%
Cc1ccc(C(=O)Nc2ccc3c(c2)N(C)C(=O)c2ccccc2S3)cc1F | x | -4% | x | x | 7% | 11%
CCOc1ccc(S(=O)(=O)NCC(c2cccs2)S(=O)(=O)c2ccc(C)cc2)cc1 (stereo not drawn) | x | 2% | x | x | 0.32µM* | -2%
COCCn1c(SCC(=O)NCCc2ccccc2)nnc1-c1ccco1 | -11% | -17% | -5% | 0% | u | u
Cc1ccccc1N1C(=O)CC(N2CCC(C(N)=O)CC2)C1=O (stereo not drawn) | -10% | -3% | -23% | -14% | 22µM* | u
CCc1ccccc1NS(=O)(=O)c1cc(Br)cc2c1N(C(=O)C1CC1)CC2 | x | -4% | x | x | 0% | -4%
O=C(Cc1cccs1)OCC(=O)c1ccco1 | -4% | -9% | -17% | -43% | 25µM* | -9%
CCC(=O)N1c2ccc(S(=O)(=O)N3CCC(C)CC3)cc2CC1C (stereo not drawn) | x | 1% | x | x | 3% | -1%
COC(=O)c1ccc(OC(=O)c2ccncc2)cc1O | -3% | 0% | 6% | -6% | 45µM* | -17%
O=[N+]([O-])c1cccc(/C=N/n2c(-c3cccnc3)n[nH]c2=S)c1 | 9% | 2.2µM* | 9% | -32% | -18% | -9%
O=C(N/N=C/c1ccoc1)c1ccc(Br)cc1 | -2% | 9% | -7% | -23% | 5% | 1%
NC(=O)COC(=O)c1cc(-c2ccco2)nc2ccccc12 | 0% | 4% | 1% | -48% | 3.2µM* | -5%
COc1ccc(-n2cccc2/C=C/[N+](=O)[O-])cc1 | -135% | 1% | u | -16% | 25µM* | -12%
CN(C)CCCNc1cc(-c2ccccc2)nc2cc(-c3cccc(F)c3)nn12 | -9% | -10% | 2% | 155% | 100µM* | -5%
Cc1cc(-c2n[nH]c(=S)n2/N=C/c2cc([N+](=O)[O-])ccc2Cl)n[nH]1 | -8% | 4µM* | 11% | -27% | -18% | u
CC(C)c1ccc(NC(=O)CN(C)S(=O)(=O)c2ccc3c(c2)n(C)c(=O)c(=O)n3C)cc1 | x | 2% | x | x | 6% | 9%
CCN(CC)c1ccc(C(=O)NNC(=O)CCl)cc1 | 8% | -13% | 9% | -42% | 20µM* | -4%
Cc1cc(C)cc(NC(=O)CSCc2cc(=O)c3ccc(C)c(C)c3[nH]2)c1 | x | 4% | x | x | -2% | 14%
CC(C)CCNC(=O)c1cc(-c2ccco2)nc2ccccc12 | -3% | -8% | 14% | 62% | 40µM* | 0%
O=C(COC(=O)CNC(=O)c1ccc(Cl)cc1Cl)Nc1cccc(S(=O)(=O)N2CCCC2)c1 | 0% | -1% | 2% | -14% | 50µM* | -15%
C/C=C(\C)C(=O)N1CC2(CC(c3cccc(NC(=O)COc4ccc(Cl)cc4)c3)=NO2)C[C@@H]1C(N)=O (stereo partly drawn) | 3% | 2% | -8% | 148% | -15% | -1%
OC[C@H]1O[C@@H](n2cnc3c2NC=NC[C@H]3O)C[C@@H]1O | x | -16% | x | x | x | x
CC(=C/c1ccco1)/C=N/NC(=O)Cc1cccn1C | -32% | -6% | -8% | -19% | 45µM* | -11%
COc1ccc(C2C=C(c3ccc(C)cc3)Nc3ncnn32)cc1 (stereo not drawn) | -14% | 8% | -21% | -5% | 28µM* | -4%
CCCCCCNC(=O)c1cc(-c2ccco2)nc2ccccc12 | -24% | -11% | 34% | 4% | 3.2µM* | -2%
SMILES | SARS PLP yeast | TbPYK inhibitor | RE007 growth inh | AmpC no deterg | Sm TGR inh | AmpC detergent
CCN1CCN(C(=O)N[C@H](C(=O)N[C@@H]2C(=O)N3[C@@H](C(=O)O)C(C)(C)S[C@@H]23)c2ccccc2)C(=O)C1=O | x | 8% | x | x | x | x
COc1cccc(NC(=S)NN2CCN(C)CC2)c1 | -3% | -2% | -10% | -14% | 1% | u
CCc1cccc2c(C(=O)COC(=O)c3ccccc3)c[nH]c12 | 7% | -10% | -9% | -31% | -10% | u
COc1ccc(-n2ncc(C(=O)N3CCN(C4CCCCC4)CC3)c2C2CCN(C(=O)OC(C)(C)C)CC2)cc1 | x | -3%[15.4 µM] | x | x | -15% | -1%
NS(=O)(=O)c1ccc(CCNC(=O)c2cccc3ccccc23)cc1 | -3% | 2% | 6% | -10% | 2% | 1%
COc1cccc(C2=CC(c3ccccc3)n3nnnc3N2)c1 (stereo not drawn) | -9% | -4% | -3% | -9% | -3% | 9%
CC1(C)CC(Nc2ccc(Nc3ccccc3)cc2)CC(C)(C)N1 | -5% | -22% | x | 2% | 6.3µM* | -13%
Cc1cccc(OCCCn2c(CCNC(=O)C3CCCCC3)nc3ccccc32)c1 | x | -10% | x | x | 1% | -2%
Cc1[nH]c2ccccc2c1C(C[N+](=O)[O-])c1cccs1 (stereo not drawn) | 15% | 1% | 1% | -23%[11.4 µM] | -1% | u
Cc1ccc(/C=C/C(=O)Oc2ccc(C#N)cc2)o1 | -3% | x | x | -24% | 50µM* | -3%
O=C(NC(=S)Nc1ccc(-c2ccc(CO)o2)cc1)c1cccs1 | -2% | -12% | 8% | 10µM* | 8.9µM* | 8%
NS(=O)(=O)c1ccc(NC(=O)CCn2c(=O)oc3ccccc32)cc1 | x | 2% | x | x | -2% | 0%
CCC(C)(C)n1nnnc1C(c1ccc(OC)c(OC)c1)N1CCN(c2ccccc2)CC1 (stereo not drawn) | 3% | -14% | 3% | 96% | 50µM* | -9%
CC(=O)Nc1ccc2c(c1)CC1(C(=O)N(C)C(=O)N(C)C1=O)C1CCCN21 (stereo not drawn) | -12% | -9% | -7% | 24% | 45µM* | -1%
CCOC(=O)c1cccc(NC(=O)CSc2nc3cc4ccccc4cc3[nH]2)c1 | x | 4% | x | x | 5% | 25%
CCOc1ccc(/C=N/Nc2ccccc2)cc1 | 0% | -1% | x | -32% | 25µM* | 0%
Cn1cc(C(=O)NCc2ccccc2)c(=O)c2cc(S(=O)(=O)N3CCCCCC3)ccc21 | x | 3% | x | x | 9% | 2%
O=c1[nH]c2ccc(NC(=S)Nc3ccc(Cl)cc3)cc2[nH]1 | 4% | -2% | -4% | -9% | -14% | 4%
CCc1ccccc1NC(=O)c1cc2nc(-c3ccc(Br)cc3)cc(C(F)(F)F)n2n1 | x | -1% | x | x | -1% | 4%
O=C(CSc1ccc([N+](=O)[O-])cc1)c1ccccc1 | x | 6% | -24% | x | x | x

Bioassay records as filed in PubChem.
